Structures are written as SMILES. About 79,000 compounds went through this panel and 15% of them were active in at least one assay; those are over-represented in the sample as a whole. Calls of active or inactive are those of the source. Cut-off read from the data, not from the text of the source: active = growth inhibition above about 70%; inactive = the rest. Where a SMILES comes first, the peptide text is derived from it. The star is where a group is joined. Boc = CC(C)(C)OC(=O)*; tBu = CC(C)(C)*

One assay is described as follows: NCI Yeast Anticancer Drug Screen. Data for the bub3 strain (AID 167). To be noted: S. cerevisiae bub3 mutant strain, at 50.0 µM, stronger effect = higher value. The essentials: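 Growth of a checkpoint-deficient yeast mutant is measured after compound exposure. Values represent inhibition relative to vehicle.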
For the compound `Cc1sc2nc(N(C)C)oc(=O)c2c1C`, the growth inhibition was 64.4% (inactive).

As to `Cc1ccc(S(=O)(=O)NN=C2C(C)(C)C(=O)C2(C)C)cc1`, the growth inhibition is -2.25% (inactive).

With `Cc1ccc(OC(=O)NC(C)(C)C)cc1`, the growth inhibition was 11.8% (inactive).

For `OC1c2ccccc2-c2ccccc21`, the growth inhibition is 6.8% (inactive).

Consider `O=C(CNC(=O)c1ccccc1)Nc1ccc([N+](=O)[O-])cc1`, for which the growth inhibition is 22.6% (inactive).

Regarding `O=[N+]([O-])c1ccc(N/N=C/C(Br)(Br)Br)c([N+](=O)[O-])c1`, the growth inhibition is -14.4% (inactive).

For the compound `O=C1C(NS(=O)(=O)c2ccccc2)=C(N(Cc2ccccc2)Cc2ccccc2)C(=O)c2ccccc21`, the growth inhibition was 8.95% (inactive).

`O=c1c2ccccc2[nH]c2ccc(Br)cc12`: the growth inhibition is 2.95% (inactive).

As to `CC(=O)Nc1ccc(NC(=O)Nc2cc(Cl)ccc2C)cc1`, the growth inhibition was 17.8% (inactive).

Turning to `Cc1ccc2nc(-c3ccc(-c4nc5ccc(C)cc5o4)c(O)c3)oc2c1`, the growth inhibition was -17.2% (inactive).

Take `CCN/C(C)=C\C(=O)OCC`: the growth inhibition is -9.95% (inactive).

Regarding `O=S(=O)(O)c1cc(Cl)c(O)c(Cl)c1`, the growth inhibition was 6.8% (inactive).

As for `Clc1ccc2nc(/C=C/c3ccccc3)ccc2c1`, the growth inhibition was 6.9% (inactive).

As to `O=S(=O)(O)CNc1ccc(Cl)cc1`, the growth inhibition was -23.1% (inactive).

As for `CC(=O)N1CC(=O)N2C(=O)/C(=C/c3ccc(Cl)cc3)N=C12`, the growth inhibition was 9.45% (inactive).

Turning to `Cc1ccc(S(=O)(=O)C(C#N)CCC(=O)c2ccc(Cl)cc2)cc1` (stereo not given), the growth inhibition was 10.2% (inactive).

Turning to `COc1ccc(N2NC(c3ccccc3)(c3ccccc3)C(C)C2=O)cc1` (stereo not given), the growth inhibition was 51.2% (inactive).

Take `NC(=O)N/N=C1\CCCCC12CCCCC2`: the growth inhibition was 2.2% (inactive).

For the compound `CCCCCCCCCCCCCCCCOc1ccc(Sc2ccc([N+](=O)[O-])cc2)cc1`, the growth inhibition was 13.6% (inactive).

As to `CCC(=O)CC(=O)C(=O)OC`, the growth inhibition was 3.5% (inactive).

`Cc1ccc(S(=O)(=O)C(=S)N(C)N(C)C)cc1`: the growth inhibition was 25.4% (inactive).

In the case of `CC1CCCC2(CN=C(Nc3ccccc3)O2)C1` (stereo not given), the growth inhibition was -10.1% (inactive).

As to `O=C(CC(C(=O)c1cccs1)c1cccs1)c1ccsc1` (stereo not given), the growth inhibition is 2.9% (inactive).

Regarding `Cc1ccc(NC(=NCCCN(C)C)C(c2ccccc2)c2ccccc2)cc1`, the growth inhibition was 11.4% (inactive).

As to `COc1cc2c(cc1OC)[C@H]1C(COC(=O)Nc3ccccc3)CN1CC2` (stereo not given in full), the growth inhibition was -30.6% (inactive).

In the case of `O=c1[nH]c(=O)n(C2OC(COP(=O)(O)OP(=O)(O)OC3OC(CO)C(O)C(O)C3O)C(O)C2O)cc1F` (stereo not given), the growth inhibition was -15.3% (inactive).

For the compound `COC1=C2CC(C)CC(OC)C(OC(C)=O)C(C)/C=C(\C)C(OC(N)=O)C(OC)/C=C\C=C(/C)C(=O)NC(=CC1=O)C2=O` (stereo not given), the growth inhibition is 90.7% (active).

For `NS(=O)(=O)c1ncc(C(=O)N2CCN(Cc3ccccc3)CC2)[nH]1`, the growth inhibition is 1.05% (inactive).

With `CC(C)(OC(=O)Nc1ccccc1)c1ccc([N+](=O)[O-])cc1`, the growth inhibition is -22.7% (inactive).

Regarding `CCCOC(=O)c1c(C)c(C)cc(C)c1C`, the growth inhibition was -1.3% (inactive).

With `CCOC(=O)Nc1nc(-c2ccc(Br)cc2)cs1`, the growth inhibition was 14.1% (inactive).

`O=c1[nH]cc(CCOCc2ccccc2)c(=O)[nH]1`: the growth inhibition is -10.4% (inactive).

Turning to `CS(=O)(=O)/C=C/c1ccccc1`, the growth inhibition is -2.1% (inactive).

As to `c1ccc2c3c([nH]c2c1)CCCCCC3`, the growth inhibition was 21.8% (inactive).

On to `O=C(O)c1ccccc1C(=O)CC(O)(C(F)(F)F)C(F)(F)F`, for which the growth inhibition is -10.9% (inactive).

For `CSc1ccc2c(c1)Cc1cc(NC(C)=O)ccc1-2`, the growth inhibition is -11.8% (inactive).

In the case of `Cc1c(F)c(N)c2c(=O)cc(-c3ccc(N)c(F)c3)oc2c1F`, the growth inhibition is 22.9% (inactive).

For the compound `CC(OC(C)(C)C)C(NC(=O)C(N)CCCCNC(=O)OC(C)(C)C)C(=O)NC(Cc1ccccc1)C(=O)O` (stereo not given) (H-Lys(Boc)-Thr(tBu)-Phe-OH; configuration not given here), the growth inhibition is -5% (inactive).

Consider `COc1ccc(/C=C\c2cc(OC)c(OC)c(OC)c2)cc1OC`, for which the growth inhibition was -13.1% (inactive).

`COc1ccc(NC(=O)Nc2ccc(Cl)cc2C)cc1`: the growth inhibition is -12.5% (inactive).

Another assay in a line: NCI Yeast Anticancer Drug Screen. Data for the mlh1 rad18 strain (AID 175). To be noted: S. cerevisiae mlh1 rad18 strain growth inhibition; at 50.0 µM; stronger effect = higher value. The essentials: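 Genetically defined yeast (DNA repair-deficient) exposed to compounds; growth inhibition determined relative to vehicle.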
Turning to `Cc1sc2nc(N(C)C)oc(=O)c2c1C`, the growth inhibition is 50.5% (inactive).

As to `Cc1ccc(S(=O)(=O)NN=C2C(C)(C)C(=O)C2(C)C)cc1`, the growth inhibition is -6.45% (inactive).

As to `Cc1ccc(OC(=O)NC(C)(C)C)cc1`, the growth inhibition was -12.5% (inactive).

With `OC1c2ccccc2-c2ccccc21`, the growth inhibition is 25.2% (inactive).

Take `O=C(CNC(=O)c1ccccc1)Nc1ccc([N+](=O)[O-])cc1`: the growth inhibition is 5.7% (inactive).

For the compound `O=[N+]([O-])c1ccc(N/N=C/C(Br)(Br)Br)c([N+](=O)[O-])c1`, the growth inhibition is -27.9% (inactive).

With `O=C1C(NS(=O)(=O)c2ccccc2)=C(N(Cc2ccccc2)Cc2ccccc2)C(=O)c2ccccc21`, the growth inhibition was -6.75% (inactive).

Regarding `O=c1c2ccccc2[nH]c2ccc(Br)cc12`, the growth inhibition is 17.8% (inactive).

On to `CC(=O)Nc1ccc(NC(=O)Nc2cc(Cl)ccc2C)cc1`, for which the growth inhibition is 5.1% (inactive).

For `Cc1ccc2nc(-c3ccc(-c4nc5ccc(C)cc5o4)c(O)c3)oc2c1`, the growth inhibition was -24.8% (inactive).

For the compound `CCN/C(C)=C\C(=O)OCC`, the growth inhibition is 1.25% (inactive).

`O=S(=O)(O)c1cc(Cl)c(O)c(Cl)c1`: the growth inhibition is 23.2% (inactive).

Turning to `Clc1ccc2nc(/C=C/c3ccccc3)ccc2c1`, the growth inhibition was -15.7% (inactive).

`O=S(=O)(O)CNc1ccc(Cl)cc1`: the growth inhibition was 4.05% (inactive).

Consider `CC(=O)N1CC(=O)N2C(=O)/C(=C/c3ccc(Cl)cc3)N=C12`, for which the growth inhibition was -42.4% (inactive).

With `Cc1ccc(S(=O)(=O)C(C#N)CCC(=O)c2ccc(Cl)cc2)cc1` (stereo not given), the growth inhibition was 17.6% (inactive).

In the case of `COc1ccc(N2NC(c3ccccc3)(c3ccccc3)C(C)C2=O)cc1` (stereo not given), the growth inhibition is 40.1% (inactive).

With `NC(=O)N/N=C1\CCCCC12CCCCC2`, the growth inhibition was -11.4% (inactive).

With `CCCCCCCCCCCCCCCCOc1ccc(Sc2ccc([N+](=O)[O-])cc2)cc1`, the growth inhibition is 31.6% (inactive).

Take `CCC(=O)CC(=O)C(=O)OC`: the growth inhibition was 17% (inactive).

`Cc1ccc(S(=O)(=O)C(=S)N(C)N(C)C)cc1`: the growth inhibition was 88% (active).

With `CC1CCCC2(CN=C(Nc3ccccc3)O2)C1` (stereo not given), the growth inhibition is -6.15% (inactive).

For the compound `O=C(CC(C(=O)c1cccs1)c1cccs1)c1ccsc1` (stereo not given), the growth inhibition is -4.1% (inactive).

With `Cc1ccc(NC(=NCCCN(C)C)C(c2ccccc2)c2ccccc2)cc1`, the growth inhibition was 13.4% (inactive).

For the compound `COc1cc2c(cc1OC)[C@H]1C(COC(=O)Nc3ccccc3)CN1CC2` (stereo not given in full), the growth inhibition is -49.1% (inactive).

`O=c1[nH]c(=O)n(C2OC(COP(=O)(O)OP(=O)(O)OC3OC(CO)C(O)C(O)C3O)C(O)C2O)cc1F` (stereo not given): the growth inhibition is 9.85% (inactive).

For the compound `COC1=C2CC(C)CC(OC)C(OC(C)=O)C(C)/C=C(\C)C(OC(N)=O)C(OC)/C=C\C=C(/C)C(=O)NC(=CC1=O)C2=O` (stereo not given), the growth inhibition was 89.4% (active).

As to `NS(=O)(=O)c1ncc(C(=O)N2CCN(Cc3ccccc3)CC2)[nH]1`, the growth inhibition was 6.95% (inactive).

Turning to `CC(C)(OC(=O)Nc1ccccc1)c1ccc([N+](=O)[O-])cc1`, the growth inhibition was -4.45% (inactive).

Regarding `CCCOC(=O)c1c(C)c(C)cc(C)c1C`, the growth inhibition was -12.3% (inactive).

For the compound `CCOC(=O)Nc1nc(-c2ccc(Br)cc2)cs1`, the growth inhibition was -17.9% (inactive).

For the compound `O=c1[nH]cc(CCOCc2ccccc2)c(=O)[nH]1`, the growth inhibition is -17% (inactive).

Turning to `CS(=O)(=O)/C=C/c1ccccc1`, the growth inhibition was 0.75% (inactive).

Take `c1ccc2c3c([nH]c2c1)CCCCCC3`: the growth inhibition is 15.9% (inactive).

In the case of `O=C(O)c1ccccc1C(=O)CC(O)(C(F)(F)F)C(F)(F)F`, the growth inhibition is -20.9% (inactive).

As to `CSc1ccc2c(c1)Cc1cc(NC(C)=O)ccc1-2`, the growth inhibition was 1.05% (inactive).

On to `Cc1c(F)c(N)c2c(=O)cc(-c3ccc(N)c(F)c3)oc2c1F`, for which the growth inhibition was 1.2% (inactive).

Take `CC(OC(C)(C)C)C(NC(=O)C(N)CCCCNC(=O)OC(C)(C)C)C(=O)NC(Cc1ccccc1)C(=O)O` (stereo not given) (H-Lys(Boc)-Thr(tBu)-Phe-OH; configuration not given here): the growth inhibition is -15% (inactive).

With `COc1ccc(/C=C\c2cc(OC)c(OC)c(OC)c2)cc1OC`, the growth inhibition was 12% (inactive).

On to `COc1ccc(NC(=O)Nc2ccc(Cl)cc2C)cc1`, for which the growth inhibition is -15.2% (inactive).

These data come from PubChem BioAssay (NCI).
